Source: the supplement of paper PMC12645437, “Orthogonal IMiD-Degron Pairs Induce Selective Protein Degradation in Cells” (ACS Chemical Biology, 2025)
Whole data set: some 8,300 sequences, median “log2 fold change of degron read counts, EGFP-low vs EGFP+ sorted cells (limma voom), compound-induced degradation” near -1.1, cut for the highest 2% near 3.2. Only a selection was taken, and the highest values are over-represented in it overall.

T1: CRBN, Q96SW2
T1 chain: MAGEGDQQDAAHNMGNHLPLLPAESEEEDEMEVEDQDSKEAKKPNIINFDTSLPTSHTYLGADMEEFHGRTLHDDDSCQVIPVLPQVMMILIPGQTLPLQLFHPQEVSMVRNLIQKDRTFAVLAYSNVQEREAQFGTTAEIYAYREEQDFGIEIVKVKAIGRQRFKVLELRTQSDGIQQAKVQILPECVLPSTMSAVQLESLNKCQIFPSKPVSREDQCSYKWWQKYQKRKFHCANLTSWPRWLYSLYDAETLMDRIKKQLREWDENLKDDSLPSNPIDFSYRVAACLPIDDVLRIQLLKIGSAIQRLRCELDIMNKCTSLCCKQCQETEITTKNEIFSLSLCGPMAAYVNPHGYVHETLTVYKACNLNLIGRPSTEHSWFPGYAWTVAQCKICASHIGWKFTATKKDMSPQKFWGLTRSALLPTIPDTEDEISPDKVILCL


Target: T1, CRBN, Q96SW2
Experiment: log2 fold change of degron read counts, EGFP-low vs EGFP+ sorted cells (limma voom), compound-induced degradation; higher = more compound-induced degradation of the degron-EGFP fusion; degrons are variants of IKZF1/3 zinc finger 2; compound dose not given here
Conditions: Jurkat, 18 h
Protocol: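 Pooled library of 8380 IKZF3 ZF2 degron mutants (positions 146-167 varied within the IKZF3 130-189 degron; only the varied core is printed, flanks not printed) fused to EGFP with IRES-mCherry, lentivirally expressed in Jurkat cells. mCherry+ cells were treated with one IMiD compound for 18 h (dose not stated) and FACS-sorted into EGFP-low and EGFP+ populations. Degron sequences were counted by NGS, and log2FC (EGFP-low vs EGFP+) was estimated by limma voom over 3 biological replicates.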

[1] = compound: compound 19 (5-tert-butyl-thalidomide)
[2] = compound: compound 22 (5-morpholino-thalidomide)
[3] = compound: compound 33 (diphenyl IMiD analogue)
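Further: pooled lentiviral library of zinc finger degron-EGFP fusions in mCherry-positive Jurkat cells, FACS-sorted after compound exposure, with degron abundance counted by next-generation sequencing.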

Sequence	log2 fold change of degron read counts [1]	log2 fold change of degron read counts [2]	log2 fold change of degron read counts [3]	log2 fold change of degron read counts (compound: thalidomide)
FECNVCGACFTQKGNLLRHIKL [46F_47E_49N_50V_52G_53A_54C_55F_67L_, Q9UKT9]	-1.77	-2.3	0.438	0.297
FYCEICGAIFTQKGNLLRHIKL [46F_47Y_49E_50I_52G_53A_54I_55F_67L_, Q9UKT9]	3.43	3.53	2.4	0.401
FRCEICGAIFTQKGNLLRHIKL [46F_47R_49E_50I_52G_53A_54I_55F_67L_, Q9UKT9]	-1.64	-0.637	1.17	1.56
FGCEICGAIFTQKGNLLRHIKL [46F_47G_49E_50I_52G_53A_54I_55F_67L_, Q9UKT9]	2.93	2.72	1.73	0.804
FICEICGAIFTQKGNLLRHIKL [46F_47I_49E_50I_52G_53A_54I_55F_67L_, Q9UKT9]	-0.706	0.427	2.23	1.71
FDCEICGAIFTQKGNLLRHIKL [46F_47D_49E_50I_52G_53A_54I_55F_67L_, Q9UKT9]	-0.448	-0.893	-0.134	-0.014
FACEICGAIFTQKGNLLRHIKL [46F_47A_49E_50I_52G_53A_54I_55F_67L_, Q9UKT9]	3.52	1.96	0.532	0.207
FSCEICGAIFTQKGNLLRHIKL [46F_47S_49E_50I_52G_53A_54I_55F_67L_, Q9UKT9]	2.19	1.4	1.65	0.91
FFCEICGAIFTQKGNLLRHIKL [46F_47F_49E_50I_52G_53A_54I_55F_67L_, Q9UKT9]	3.4	3.61	1.62	0.938
FWCEICGAIFTQKGNLLRHIKL [46F_47W_49E_50I_52G_53A_54I_55F_67L_, Q9UKT9]	3.17	3.55	2.41	0.519
FNCEICGAIFTQKGNLLRHIKL [46F_47N_49E_50I_52G_53A_54I_55F_67L_, Q9UKT9]	0.366	-0.376	-0.467	-0.484
FECEICGAIFTQKGNLLRHIKL [46F_47E_49E_50I_52G_53A_54I_55F_67L_, Q9UKT9]	-1.24	-1.08	1.05	2.4
FHCEICGAIFTQKGNLLRHIKL [46F_47H_49E_50I_52G_53A_54I_55F_67L_, Q9UKT9]	1.06	0.746	0.49	-0.388
FSCNQCGRCFTQKGNLLRHIKL [46F_47S_49N_50Q_52G_53R_54C_55F_67L_, Q9UKT9]	-2.78	-2.88	-2.83	-2.73
FNCPQCGADFTQKGNLLRHIKL [46F_47N_49P_50Q_52G_53A_54D_55F_67L_, Q9UKT9]	-3.44	-3.57	-2.75	-3.69
FFCNICGAEFTQKGNLLRHIKL [46F_47F_49N_50I_52G_53A_54E_55F_67L_, Q9UKT9]	1.77	1.94	0.373	-0.454
FSCPICGHQFTQKGNLLRHIKL [46F_47S_49P_50I_52G_53H_54Q_55F_67L_, Q9UKT9]	-2.3	-3.17	-1.53	-1.82
FSCNQCGRDFTQKGNLLRHIKL [46F_47S_49N_50Q_52G_53R_54D_55F_67L_, Q9UKT9]	-3.12	-4.04	-2.59	-2.97
LFCNQCGFNCTQKGNLLRHIKL [46L_47F_49N_50Q_52G_53F_54N_55C_67L_, Q9UKT9]	-1.81	-1.88	-1.92	-1.45
FECNQCGAHFTQKGNLLRHIKL [46F_47E_49N_50Q_52G_53A_54H_55F_67L_, Q9UKT9]	-2.49	-3.01	-2.49	-2.34
FMCEICGAIFTQKGNLLRHIKL [46F_47M_49E_50I_52G_53A_54I_55F_67L_, Q9UKT9]	-1.18	-0.577	2.14	0.96
FCCEICGAIFTQKGNLLRHIKL [46F_47C_49E_50I_52G_53A_54I_55F_67L_, Q9UKT9]	1.48	1.57	2.5	1.97
FQCEICGAIFTQKGNLLRHIKL [46F_47Q_49E_50I_52G_53A_54I_55F_67L_, Q9UKT9]	-0.255	3.16	2.84	3.68
FICDVCGASFTQKGNLLRHIKL [46F_47I_49D_50V_52G_53A_54S_55F_67L_, Q9UKT9]	-1.49	1.22	0.774	0.427
FRCEVCGAHFTQKGNLLRHIKL [46F_47R_49E_50V_52G_53A_54H_55F_67L_, Q9UKT9]	-1.19	-1.13	0.668	0.202
FWCEVCGAHFTQKGNLLRHIKL [46F_47W_49E_50V_52G_53A_54H_55F_67L_, Q9UKT9]	3.1	3.92	1.96	0.936
FACEVCGAHFTQKGNLLRHIKL [46F_47A_49E_50V_52G_53A_54H_55F_67L_, Q9UKT9]	3.16	0.662	0.411	-0.296
FVCEVCGAHFTQKGNLLRHIKL [46F_47V_49E_50V_52G_53A_54H_55F_67L_, Q9UKT9]	-0.244	1.53	1.35	1.87
FTCEVCGAHFTQKGNLLRHIKL [46F_47T_49E_50V_52G_53A_54H_55F_67L_, Q9UKT9]	-0.0867	0.738	1.47	2.04
FYCEVCGAHFTQKGNLLRHIKL [46F_47Y_49E_50V_52G_53A_54H_55F_67L_, Q9UKT9]	3.12	3.62	2.45	0.916
